# Experimental data as given in PubChem BioAssay AID1259313 (Sanford-Burnham Center for Chemical Genomics, 2017).
# About 8,500 (2.5%) of roughly 340,000 compounds were called active. What follows is part of a selection rich in actives, with near analogues and random picks from the rest. Unmarked numbers belong to inactive results.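 Rule for the calls: active = melting temperature shift of at least 10% of the positive control shift, at one fixed dose; inactive = the rest.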
# Tested on: Glutamate receptor ionotropic, NMDA 3A (GRIN3A) ligand-binding domain
# Assay: NR3A LBD thermal stabilization by compounds – biophysical, differential scanning fluorimetry, uHTS, primary screen (AID 1259313)
# Details: at 25 µM, active compounds read high, 0% = protein alone, 100% = glycine-bound protein
row,Structure (SMILES),Tm shift relative to glycine control
1,O=C(COC(=O)c1ccncc1)Nc1ccc2c(c1)OCO2,-0.26%
2,CC(C)(C)NC(=O)COc1ccc(CNc2ccc3[nH]c(=O)[nH]c3c2)cc1,-1.72%
3,O=C(CCN1C(=O)c2ccccc2C1=O)NNC(=O)c1ccc(Cl)cc1Cl,-1.46%
4,COc1ccc(S(=O)(=O)N/N=C\c2ccc(OC)c(COc3ccc(C)cc3[N+](=O)[O-])c2)cc1,7.36%
5,O=C(CNC(=O)[C@@H]1Cc2ccccc2CN1)NC1CCCCC1,-12.5%
6,CC1=CC(=C(C#N)c2nc3ccccc3s2)C=C(C)N1c1ccc(F)cc1F,-4.96%
7,COc1ccc2[nH]c3c(c2c1)CCN1C(=O)C(CC(=O)NCc2cccc(C(F)(F)F)c2)C[C@H](C(=O)N2CCOCC2)[C@@]31C (stereo partly specified),-2.74%
8,O=C(Nn1c(SCc2ccc([N+](=O)[O-])cc2)nc2ccccc2c1=O)c1ccc(F)cc1,14.8% (active)
9,COc1ccc(CNC(=O)c2ccc(Br)s2)cc1OC,1.11%
10,Cc1ccc(C(=O)COC(=O)CCN2C(=O)C3C4CC(C(Br)C4Br)C3C2=O)cc1 (stereo unspecified),18% (active)
11,O=C(CN(CC1CCCO1)C(=O)CNS(=O)(=O)c1ccc(Cl)cc1)NCc1ccccc1 (stereo unspecified),2.76%
12,O=C(Nc1ccc(-c2csc(Nc3cccc(C(F)(F)F)c3)n2)cc1)c1cccc(C(F)(F)F)c1,25.4% (active)
13,S=c1[nH]nc(-c2cccs2)n1/N=C/c1cn(-c2ccccc2)nc1-c1ccc(Cl)cc1,15.2% (active)
14,CCCN(CCC)C(=S)Nc1cc(C(=O)OC)ccc1C(=O)OC,-5.25%
15,COc1ccccc1S(=O)(=O)c1c(C)cc(C)[nH]c1=O,-0.69%
16,CCOCCCNC(=O)C(NC(=O)CNC(=O)c1ccccc1)c1ccc(C)cc1 (stereo unspecified),-0.17%
17,CCCNC(=O)Nc1ccccc1C(=O)Nc1ccc(OC)cc1,0%
18,CC1=NN(C(C)C)C(=O)C1,-0.17%
19,Cc1ccc(C)c(OCCC(=O)OCC(=O)c2ccc3c(c2)NC(=O)CO3)c1,1.04%
20,OCCCC1CCCCN1Cc1nc(Cc2ccccc2Cl)no1 (stereo unspecified),0.08%
21,C=CCn1cnc2scc(-c3ccccc3)c2c1=O,5.11%
22,Cc1cccc(N(CC(=O)N=Nc2c(O)[nH]c3ccccc23)S(C)(=O)=O)c1C,-1.51%
23,CC(=O)NCC(O)c1ccc([N+](=O)[O-])cc1 (stereo unspecified),12.1% (active)
24,COc1cc(OC)c(C(=O)NNC(=O)c2ccccc2-n2cccc2)cc1OC,-0.41%
25,O=C(NCc1ccc2c(c1)OCO2)C12CC3CC(CC(C3)C1)C2,-0.27%
26,C=CCC1(CC=C)CCCN1C(=O)c1cc(COc2ccc(-n3cncn3)cc2)on1,1.48%
